The source of these data is PubChem BioAssay (NCI).

Each structure is given as a SMILES string. The panel holds about 83,000 compounds, 20% with a hit somewhere; the sample as a whole holds those more often.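 Single-dose data. Exposure time 48 hours. Values below 10 considered active.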 Calls of active or inactive are those of the source.

In the experiment the test system is HCT-15 colon. As to the kind of experiment: NCI-60 one-dose screen, 48 h (100 = growth as untreated, 0 = no growth, -100 = all killed). As to conditions: 10 µM unless noted. Here is the method:
Growth inhibition of the HCT-15 human tumor cell line is measured as a screen for anti-cancer activity. Cells are grown in 96 well plates and exposed to the test compound for 48 hours. Compounds are tested at a single concentration, which is 10^-5 M for most compounds. The reported endpoint is percent growth (GI% or GIPRCNT), where numbers from 0 - 100% represent growth inhibition, and numbers from -100% - 0 represent cell death. For example, a value of 40 represents 60% growth inhibition. A value of 0 means no net growth occurred over the course of the experiment. A value of -40 indicates 40% of cells at the beginning of the experiment died by the end of the experiment. A value of -100 means all cells are dead at the end of the experiment.
NCI-60 Human Tumor Cell Lines Screen was performed using the standard one-dose NCI protocol, which is described in more detail at https://dtp.cancer.gov/discovery_development/nci-60/default.htm.
Compounds with GIPRCNT values below 10 were considered active. Activity score was based on GIPRCNT using the following formula: […]
Score is 0 for GIPRCNT values of 100 or above, 50 for GIPRCNT values of 0, and 100 for GIPRCNT values of -100.
For `COc1ccc(/C=C/C(=O)c2ccc(O)c(CN3CCN(c4cc5c(cc4F)c(=O)c(C(=O)O)cn5C4CC4)CC3)c2)cc1`, the growth was 19.1% (inactive).

Consider `O=c1cc(CSc2nnc(SCc3cc(=O)oc4c3ccc3ccccc34)o2)c2ccc3ccccc3c2o1`, for which the growth was 104% (inactive).

In the case of `CC1=C/C(=C(\c2ccc(N(C)C)cc2)c2ccc([N+](C)(C)C)cc2)C=CC1=[N+](C)C`, the growth was 95.7% (inactive).

Take `Cc1ccccc1COc1ccc(-c2ccnn2-c2ccc(Cl)cc2)cc1`: the growth is 39.9% (inactive).

For `CCC#CC[C@H](O)C/C=C1/C(=O)C=C[C@@H]1C/C=C\CCCC(=O)OC`, the growth is 3.26% (active).

As for `NC(CSC(c1ccccc1)(c1ccccc1)c1ccc(Cl)cc1)C(=O)O` (stereo not given), the growth is 19.3% (inactive).

Take `CCOC(=O)c1c(C)oc2ncnc(N3CCN(C(=O)COc4ccc(SC)cc4)CC3)c12`: the growth was 95.8% (inactive).

As for `CN(C)S(=O)(=O)c1ccc(S(=O)(=O)Nc2cccc(Cl)c2N2CCCCC2)cc1`, the growth was 79.9% (inactive).

As for `Cc1ncc(C(=O)Nc2ccc(CN3CCN(C)CC3)c(C(F)(F)F)c2)cc1C#Cc1cnc2cccnn12`, the growth is 4.12% (active).

`COc1ccc(-c2cc(-c3ccc(Nc4ccnc5cc(Cl)ccc45)cc3)nc(N3CCOCC3)n2)cc1`: the growth was 20.7% (inactive).

For `O=C1c2cc3c(cc2-c2c1c1ccc(Cl)cc1c(=O)n2CCCN1CCOCC1)OCO3`, the growth was 80.9% (inactive).

For `O=C1/C(=C/c2ccccc2O)N=C2SCCCN12`, the growth was 97% (inactive).

In the case of `CN1CCN(CCCOc2cccc3nc(Nc4ccc(Cl)c(F)c4)ccc23)CC1`, the growth was -48.3% (active).

Regarding `CC(=O)O[C@H]1C(=O)[C@@]2(C)[C@H]([C@H](OC(=O)c3ccccc3)[C@]3(O)C[C@H](OC(=O)[C@H](OC(=O)CCC(=O)OC4CCC(S/N=C(N)/N=C(\N)N(C)C)CC4)[C@@H](NC(=O)c4ccccc4)c4ccccc4)C(C)=C1C3(C)C)[C@]1(OC(C)=O)CO[C@@H]1C[C@@H]2O` (stereo not given in full), the growth was 25.3% (inactive).

Turning to `O=C(/C=C/c1ccccc1)c1ccc(O)c(CN2CCN(c3cc4c(cc3F)c(=O)c(C(=O)O)cn4C3CC3)CC2)c1`, the growth is 16.9% (inactive).

With `CCCCn1cnc2c(Sc3c([N+](=O)[O-])ncn3C)nc(N)nc21`, the growth was 91.6% (inactive).

With `CCc1nc(N)nc(N)c1C#CC(C)c1ccc(-c2ccncc2)cc1Cl` (stereo not given), the growth is 13.3% (inactive).

As for `COc1cccc(NC(=O)c2sc3nc(C)c(C(C)=O)cc3c2N)c1`, the growth was 35.9% (inactive).

In the case of `CCOC(=O)n1cc(-c2nonc2-c2cn(C)c3ncccc23)c2cc(F)ccc21`, the growth was 68.8% (inactive).

As to `CCN(CC)c1ccc2c(c1)Oc1nc(N)c(C#N)c(N)c1C2Sc1ccc(SC)cc1` (stereo not given), the growth is -14.3% (active).

Regarding `Clc1ccc2nc3nc4ccc[nH]c4cc3c2c1`, the growth was 69.3% (inactive).

Regarding `CCNC(=O)Oc1ccc(/C(=C(\C)c2ccc(Cl)cc2)c2ccc(OCCN(CC)CC)cc2)cc1`, the growth is 1.8% (active).

In the case of `OC(c1cc2cc(Cl)c(Cl)cc2c2cc(C(F)(F)F)ccc12)C1CCCCN1` (stereo not given), the growth was -60.7% (active).

Regarding `CC[C@H]1OC(=O)[C@H](C)[C@@H](O[C@H]2C[C@@](C)(OC)[C@@H](O)[C@H](C)O2)[C@H](C)[C@@H](O[C@@H]2O[C@H](C)C[C@H](N(C)C)[C@H]2O)[C@](C)(O)C[C@H](C)CN(C)[C@H](C)[C@@H](O)[C@]1(C)O`, the growth was 97.1% (inactive).

Take `NC(=O)c1cc(Br)ccc1NC(=O)/C=C/c1ccccc1`: the growth is 30.9% (inactive).

`O=C(/C=C/c1ccc(C(F)(F)F)cc1)Nc1ccc(C=C2c3ccccc3C(=O)c3ccccc32)cc1`: the growth was 47.4% (inactive).

In the case of `COc1cc(C2CC(=O)c3ccccc3N2)cc(OC)c1OC` (stereo not given), the growth was 102% (inactive).

With `O=S(=O)(Nc1ccc(Cl)c(F)c1)c1ccc(-c2cnc(C3CC3)o2)cc1`, the growth is 21.1% (inactive).

As to `Cc1nc(Nc2ccc(F)c(Cl)c2)sc1C(=O)O`, the growth was 11.3% (inactive).

For the compound `N#Cc1nnn(-c2ccc(S(N)(=O)=O)cc2)c1NC(=O)CCl`, the growth is 96% (inactive).

Take `O=C1c2cc3c(cc2-c2c1c1ccc(F)cc1c(=O)n2C[C@H](O)[C@@H](O)[C@H](O)CO)OCO3`: the growth is 5.37% (active).

Take `C=CC(=O)Nc1cccc(-c2nc(SC)nc(Nc3ccccc3OC)c2C#N)c1`: the growth is 16.9% (inactive).

Take `CC(=O)O[C@H]1CC[C@]2(C)[C@H]3CC=C4[C@@H]5CC(C)(C)CC[C@]5(C(=O)NCCNCCNCCN)CC[C@@]4(C)[C@]3(C)CC[C@H]2C1(C)C`: the growth is -74.8% (active).

In the case of `Cc1nn(-c2cc(=O)[nH]c3ccccc23)c(N)c1C#N`, the growth is 106% (inactive).

`CCn1c(O)c(/C=N/NC(=O)C(C)c2ccc(CC(C)C)cc2)sc1=S` (stereo not given): the growth is 17.6% (inactive).

With `CSc1nc(NCCO)c(C#N)c(-c2cccc([N+](=O)[O-])c2)n1`, the growth was 98.7% (inactive).

`O=C1/C(=C(/c2ccccc2)N2CCOCC2)Cc2ccccc21`: the growth was -25.9% (active).

Take `N#Cc1c(-c2ccc(Cl)cc2)nc(NN=Cc2ccco2)nc1N1CCOCC1`: the growth is 80.3% (inactive).

Turning to `CC(C)CC1C(=O)N2CCC[C@H]2C2(O)O[C@](NC(=O)C3C=C4c5cccc6[nH]c(Br)c(c56)C[C@H]4N(C)C3)(C(C)C)C(=O)N12` (stereo not given in full), the growth is 43.1% (inactive).

For the compound `COc1ccc(C(=O)c2sc3nc4c(c(-c5cccnc5)c3c2N)CCCC4)cc1OC`, the growth is 72.8% (inactive).
